PubChem BioAssay (NCI)
Several values for one entry are separate records, joined by “and”; a condition that tells them apart may be missing. Equal entries are not always repeated. Compounds without any hit were thinned out: in the full panel of roughly 79,000, 15% have a hit. Unmarked numbers belong to inactive results. Activity calls are given as the source filed them. Cut-off read from the data, not from the text of the source: active = growth inhibition above about 70%; inactive = the rest.

Assay: NCI Yeast Anticancer Drug Screen. Data for the sgs1 mgt1 strain (AID 161);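 note: 0% = growth of cultures given vehicle only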
Details: S. cerevisiae sgs1 mgt1 strain, stronger effect = higher value
Procedure: Growth inhibition of yeast strains with defined genetic alterations is measured as a screen for potential anti-cancer activity. Selected strains with alterations in DNA damage repair or cell cycle control were exposed to compounds and growth inhibition was measured relative to vehicle treated controls. The strain used in this assay is sgs1 mgt1

[1] = at 5.0 µM (retest, dose inferred, filed as 0.5)
[2] = at 50.0 µM (retest, dose inferred, filed as 5.0)

Structure (SMILES) | growth inhibition [1] | growth inhibition [2] | growth inhibition (at 50.0 µM)
CCCCCCCCCCCCN1C(C)=CS/C1=C\C=C\c1scc(C)[n+]1CCCCCCCCCCCC | 18% | 96% (active) | 84.7% (active)
COc1c(/C=C/C=O)cc2c(c1OC)OCO2 | 31% | 57% | 19.1%
Oc1ccc2c(c1)CCc1ccccc1-2 | 11% | 88% (active) | 95.8% (active)
c1ccc(-c2cccc(-c3ccccn3)n2)nc1 | 91% (active) | 99% (active) | 99.5% (active)
Clc1ccc(-n2ncc3c(NCCCN4CCOCC4)ncnc32)cc1 | 1% | 81% (active) | 82.8% (active)
COc1c(C)c2c(c(O)c1C/C=C(\C)CCC(=O)O)C(=O)OC2 | 30% | 90% (active) | 92.2% (active)
Oc1ccc(Cc2ccc(Cl)cc2)c(O)c1 | -1% | 99% (active) | 
O=C(CBr)c1ccc(OC(=O)c2ccccc2)cc1 | 100% (active) | 100% (active) | 18.4%
CCCCC(CC)CNC(=O)CI (stereo not given) | 6% | 73% (active) | 
CC1=CC[C@@H]2[C@@H](CC[C@@]2(C)O)C(C)(C)[C@H]1CC[C@@H]1[C@@]2(C)CC[C@@H](O)C(C)(C)O[C@@H]2CC[C@]1(C)O | 4% | 70% (active) | 77.5% (active)
Cc1ccc(NC(=S)C#N)cc1Cl | 41% | 60% | 77.3% (active)
Cc1onc(-c2ccccc2)c1C(=O)N/N=C/c1cc(Cl)cc(Cl)c1O | 93% (active) | 98% (active) | 90.8% (active)
C=C1C(=O)C2=CC1CCC(=O)C1(C)CCC(OC(C)=O)C(C)(C)C1CC2O (stereo not given) | 12% | 46% | 78.7% (active)
COc1cc2c(cc1OC)C(=O)C1COC(=O)C1C2 (stereo not given) |  |  | -8.7% and 14.8%
C=C1C(=O)OC2/C=C(/C)C3CC(O)C(C)(CC(OC(=O)/C(C)=C/C)C12)O3 (stereo not given) |  |  | -6.85% and 0.45%
O=[N+]([O-])c1ccc2c(c1)C(=Nc1ccccc1)c1cccc([N+](=O)[O-])c1-2 |  |  | 15.6% and -6.05%
